Experimental data as given in PubChem BioAssay AID2018 (Sanford-Burnham Center for Chemical Genomics, 2009).
About 600 (50%) of roughly 1,200 compounds were called active. So high a share suggests a set chosen from earlier hits. Some of the results follow. Potency and affinity values are given separately. Values without a mark were called inactive. No stated cut-off is given here; in the data, active means inhibition above about 42%; inactive means the rest.

Molecular target: SUMO-conjugating enzyme UBC9 (Homo sapiens) (UniProt P63279)
Sequence (P63279 whole entry, looked up): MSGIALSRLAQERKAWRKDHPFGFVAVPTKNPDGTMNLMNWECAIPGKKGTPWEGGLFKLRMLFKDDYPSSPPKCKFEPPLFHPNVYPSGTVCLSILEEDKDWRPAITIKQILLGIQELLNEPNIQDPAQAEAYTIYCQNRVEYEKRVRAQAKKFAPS
Test: blockers of UBC9-mediated SUMO conjugation – biochemical, AlphaScreen, SUMOylation inhibitor project, confirmation (AID 2018)
Conditions: AlphaScreen in vitro SUMOylation assay; at 35 µM; active compounds read high

| Compound | inhibition |
| --- | --- |
| Cn1c(=O)cc(C(=O)N/N=C/c2ccc(Cl)cc2)[nH]c1=O | -20.2% |
| S=c1[nH]nc(-c2ccncc2)n1/N=C/c1ccccc1Cl | 20.2% |
| CC(C)NC(=O)N1CCC(n2nccc2NC(=O)CCOc2ccccc2)CC1 | 9% |
| O=C1NNC(c2ccccc2)=N/C1=C\c1ccccc1Cl | 101% (active) |
| COc1cc(/C=N/NC(=O)c2cc(-c3ccco3)nc3ccccc23)cc(OC)c1O | 55.1% (active) |
| Cc1cc(C)c(S(=O)(=O)Nc2cc(SCC(=O)O)c(O)c3ccccc23)cc1C | 43.1% (active) |
| Cc1cccn2c(=O)c3cc(S(=O)(=O)c4ccc(F)cc4)c(=N)n(Cc4ccco4)c3nc12 | 7.6% |
| COCCNC(=O)c1c(N)n(CCC2=CCCCC2)c2nc3ccccc3nc12 | 4.1% |
| CCN(CC)C(=O)C1CCCN(C(=O)Nc2ccc3nsnc3c2)C1 (stereo not drawn) | -9% |
| CC(=O)N1C(=S)NC(=O)/C1=C1/C(=O)N(CC(=O)Nc2cccc(C)c2)c2ccccc21 | 12.6% |
| O=C(O)c1cc2cccc(S(=O)(=O)N3CCOCC3)c2cc1O | -21.6% |
| Cc1ccc(-n2c(SCC(=O)Nc3ccc4c5c(cccc35)CC4)nc(O)cc2=O)cc1 | 30.4% |
| CC(=O)Nc1ccc(-c2cn3cccnc3n2)cc1 | 5.9% |
| O=C1N=c2ccccc2=C1c1sc(Nc2ccc(O)cc2)nc1O | 93.5% (active) |
| Fc1cccc(-n2c(-c3cccs3)nc3nc4ccccc4nc32)c1 | 8.7% |
| CCCCCC(=O)Nc1ccc(-c2cn3cccnc3n2)cc1 | 10.6% |
| CC(C)(C)c1cc[n+](C2=C([O-])c3ccccc3C(=O)/C2=N\S(=O)(=O)c2cccs2)cc1 | 90.8% (active) |
| Cc1ccc(-c2cc(C(=O)N/N=C/c3ccc([N+](=O)[O-])o3)c3ccccc3n2)o1 | 30.3% |
| CCOC(=O)COc1nc(-c2ccco2)cc(-c2ccco2)c1C#N | -28.4% |
| COCCNC(=S)Nc1cccc2cnccc12 | -7.2% |
| O=C(NCCNc1ccc2ccccc2c1)c1cccn2c(=O)c3sccc3nc12 | 23.7% |
| Cc1cc(Br)ccc1-n1[nH]c(C)c(C=Nc2cccc3nsnc23)c1=O | 39.7% |
| Cc1cnc(C(=O)OCC(=O)c2ccc(F)cc2)cn1 | 1.5% |
| CCOC(=O)C(CCCCOc1ccc([N+](=O)[O-])cc1)C(=O)OCC | -21.9% |
| CC(C)Cn1c(N)c(C(=O)NCC2CCCO2)c2nc3ccccc3nc21 (stereo not drawn) | 0% |

| Compound | inhibition |
| --- | --- |
| COc1ccc2nc(/C(C#N)=C\c3ccc(C(=O)O)cc3)[nH]c2c1 | 21.7% |
| CC(=O)C1C(=O)C=C(c2ccco2)CC1c1ccccc1 (stereo not drawn) | -5.3% |
| O=C(c1cccn2c(=O)c3cc(Cl)ccc3nc12)N1CCOCC1 | 5.9% |
| CC(C)c1onc(C(=O)N2CCC(C(N)=O)CC2)c1[N+](=O)[O-] | -13.8% |
| CCOc1cccc(CNc2ccc(O)cc2)c1OCc1ccc(Cl)cc1Cl | 81% (active) |
| CC(NC(=O)Nc1ccc(O)cc1)(C(F)(F)F)C(F)(F)F | 1.3% |
| S=C(Nc1ccc2nsnc2c1)N1CCCC1 | 17.9% |
| N#Cc1c(N2CCN(c3ccc(F)cc3)CC2)nc(N)c2c(N)nc3c(c12)CC(=O)N3C1CC1 | 37.6% |
| CCOc1ccc(S(=O)(=O)N2CCCC(C(=O)NCc3ccco3)C2)cc1 (stereo not drawn) | 4.2% |
| Cc1cc(=O)n2[nH]c(N)c(N=Nc3ccccc3)c2n1 | 23.6% |
| CC(=O)Nc1ccc(-c2nc3ccc(NC(C)=O)cc3o2)cc1 | 25.1% |
| Cc1nn(-c2ccccn2)c2c1C(=O)C(Br)CC2 (stereo not drawn) | 97.2% (active) |
| Cc1ccccc1N=Cc1cc2c(cc1[N+](=O)[O-])OCO2 | 43.9% (active) |
| Cc1cc2c(NC(=O)Nc3ccc(C(C)(C)C)cc3)cccc2nn1 | 15.3% |
| O=C(Cn1nnc2ccccc21)NCc1ccccc1 | 4.8% |
| COc1ccc(/C=N/N=C2/CC(C)(C)Cc3n[nH]c(=O)cc32)cc1 | 26.2% |
| N#Cc1c(N)n(-c2cccc(C(=O)O)c2)c2nc3ccccc3nc12 | 43% (active) |
| COc1cc2cc(NC(C)=O)cc(NCc3ccccc3)c2cc1OC | 50.6% (active) |
| CCn1c2ccccc2c2c3ncc4cccn4c3ccc21 | -74.8% |
| O=C1C=C(O)c2c(O)cccc2C1=O | 43.1% (active) |
| CN1C(=O)c2cccc3c(S(=O)(=O)NCCc4ccccc4)ccc1c23 | -13% |
| O=C1CC(c2ccco2)CC(O)=C1C=Nc1cc(Cl)ccc1Cl (stereo not drawn) | 17.2% |
| O=S(=O)(Nc1ccc(O)c2ccccc12)c1cccs1 | 51.7% (active) |
| Cc1ccc(N2CCN(Cc3ccccc3)CC2=O)c(C)c1 | 18.7% |
| CC(=O)c1ccc(NC(=O)Nc2cccnc2)cc1 | -7.1% |

| Compound | inhibition |
| --- | --- |
| Cc1ccc(C)c(S(=O)(=O)Nc2ccc(O)c3ccccc23)c1 | 39.8% |
| c1cc(Nc2ncnc3sc4c(c23)CCC4)ccn1 | 12.9% |
| COc1cc(/C=C2\C(=O)N(CCC#N)N=C2C)c(Br)cc1OC(C)C | -16.2% |
| O=C(O)/C=C/c1cn(-c2ccccc2)nc1-c1cc2ccccc2o1 | 10.4% |
| COC1=C(Nc2ccccc2OC)C(=O)c2ccccc2C1=O | 96.4% (active) |
| Nc1ccc2oc(-c3cccs3)nc2c1 | -13.9% |
| Cc1ccc(-n2c(-c3cc(-c4ccco4)[nH]n3)n[nH]c2=S)c(Br)c1 | 57% (active) |
| S=c1[nH]nc(-c2ccco2)n1/N=C/C=C/c1ccco1 | 25.8% |
| CCOc1cc(CNc2ccccc2SC)ccc1O | 65.8% (active) |
| COc1ccc(N(C)C(=O)Nc2ccc3nsnc3c2)cc1 | 7.7% |
| O=[N+]([O-])c1c(NCCCO)cc(Sc2nc3ccccc3s2)c2nonc12 | 37.6% |
| CC(C)N1C(=O)CC(Nc2cccc3cccc(N)c23)C1=O (stereo not drawn) | 0.8% |
| O=C(O)COc1ccccc1C(Nc1cccnc1)c1cc(Cl)c2cccnc2c1O (stereo not drawn) | 102% (active) |
| COc1cc(/C=C2/C(=O)N(c3ccccc3)N=C2C)ccc1OS(=O)(=O)c1ccccc1 | 91.3% (active) |
| COc1c(C)oc2cc(O)ccc2c1=O | 3.3% |
| CC1CCCCC1NC(=O)c1cc2c(=O)n3ccccc3nc2n1C (stereo not drawn) | -8.7% |
| COc1ccc(Br)cc1C1CC(=O)N2CN(Cc3ccccc3)CSC2=C1C#N (stereo not drawn) | 29.1% |
| Cc1oc2c(c(C)cc3oc(=O)c(CC(=O)N[C@@H](C)C(=O)O)c(C)c32)c1C | -7% |
| CC(C)(C)C1CCC2(CC1)Nc1cccc3cccc(c13)N2 | 52.8% (active) |
| O=[N+]([O-])c1ccc(N2CCN(CCO)CC2)c2ncccc12 | -17.2% |
| CC(O)C(=O)N/N=C/c1cccc(Cl)c1Cl (stereo not drawn) | -34.7% |
| O=C(O)CCCN1C(=O)/C(=C/c2cn(-c3ccccc3)nc2-c2cccs2)SC1=S | 76% (active) |
| COCCn1nnnc1C(c1cc2ccc(OC)cc2[nH]c1=O)N1CCc2ccccc2C1 (stereo not drawn) | 4.8% |
| CCOc1ccc(N2C(=O)c3ccc(C(=O)OCC(=O)N(CC)C4CCS(=O)(=O)C4)cc3C2=O)cc1 (stereo not drawn) | 42.4% (active) |
| COc1ccc(-c2csc(NC(=S)NC(=O)/C=C/c3ccco3)n2)cc1OC | 74.2% (active) |

| Compound | inhibition |
| --- | --- |
| COc1ccc2oc(=O)c(/C(C)=N/NC(=O)c3ccncc3)cc2c1 | 7.3% |
| Cc1ccc(NC2=CC(=O)CC(c3ccco3)C2)c(N)c1 (stereo not drawn) | 20.2% |
| NCCc1ccc(O)c(O)c1 | -6.3% |
| Nc1ccc(O)cc1C(=O)OCC(=O)c1ccc(C2CCCCC2)cc1 | 29.2% |
| CN(C)c1cccc2c(C=C(C#N)C#N)ccc(N(C)C)c12 | 19.4% |
| Cc1ccc2[nH]c3c(c2c1)CN(C(=O)CN1CCN(c2cccc(C)c2C)CC1)CC3 | 41.7% |
| COc1ccc(N2C(=O)[C@@H]3[C@H](C2=O)[C@H]2c4ccccc4C=CN2[C@@H]3C(C)=O)cc1 | 53.6% (active) |
| Oc1ccc(NCc2cccc(OCc3ccccc3)c2)cc1 | 81.1% (active) |
| c1ccc(Nc2ccccc2Nc2ccccn2)nc1 | -1.2% |
| COc1ccc2c(c1)Cc1sc(NC(C)=O)nc1-2 | 41.3% |
| COc1ccc(C(=O)Nc2nc3c(s2)Cc2cc(OC)ccc2-3)cc1 | 59.7% (active) |
| CC(=O)Oc1ccc2c(C)c(CC(C)O)c(=O)oc2c1 (stereo not drawn) | -6.6% |
| Cc1ccc(S(=O)(=O)NNC(=O)Nc2cccc3ccccc23)cc1 | 9.6% |
| CCOC(=O)N1CCN(C2=C(NS(=O)(=O)c3ccc(NC(C)=O)cc3)C(=O)c3ccccc3C2=O)CC1 | 53.7% (active) |
| COc1ccc(Br)cc1CNc1ccc(O)cc1 | 63.1% (active) |
| O=C(CC1CS(=O)(=O)CC1CC(=O)Oc1ccccc1F)Oc1ccccc1F (stereo not drawn) | 102% (active) |
| CCOc1c(Br)cc(/C=C2\C(=O)N(CCC#N)N=C2C)cc1OC | 8.8% |
| COc1ccc(/C=C/c2cc(C(=O)O)c3ccccc3n2)cc1 | 21.4% |
| O=C(/C=C/c1ccco1)Nc1cccc2cccnc12 | 6.6% |
| COc1ccc(C(=O)CSc2nnc(-c3ccco3)c(-c3ccco3)n2)cc1 | 43% (active) |
| Cc1ccc(S(=O)(=O)C(C#N)c2nc3ccccc3nc2N2CCCC2)cc1C (stereo not drawn) | 45.8% (active) |
| O=C(CNc1cccc2ccccc12)N/N=C/c1ccc(OC(=O)/C=C/c2ccco2)cc1 | 3.4% |
| O=C(Nc1ccc(-n2nncc2-c2ccco2)cc1)c1cc2ccccc2oc1=O | 35.2% |
